Sampled rows, rich in hits. Any-hit rate of the full collection: about 11%.
G9a inh: G9a (human) methyltransferase inhibition; Q96KQ7; G9a H3K9 monomethylation, AlphaScreen, 2 h; Potency, µM (top dose mostly 102 µM), usual class: inhibitors; 350,000 tested, 8.8% active; note: nearly all actives have a fitted effect of over 75% in size
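Using a bead-based AlphaScreen, monomethylated H3K9 product from 2 h room-temperature reactions (G9a 20 nM, peptide 500 nM, SAM 20 uM) was detected with 0.5 ug/mL rabbit anti-H3K9me1 antibody.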
BAZ2B inh: blocks human BAZ2B; Q9UIF8; AlphaScreen BAZ2B-H3K14Ac peptide displacement; Potency, µM (doses to about 114 µM), most hits filed as inhibitors; 360,000 tested, 4.4% active; note: nearly all actives have a fitted effect of over 60% in size
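Complex of BAZ2B and biotin-H3K14Ac (50 nM apiece) forms over 30 min at RT, then faces library compounds up to 110 uM for another 30 min; AlphaScreen beads added, 20 min dark incubation, luminescence read.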
VDR inh: vitamin D3 receptor (human) inhibition. VDR-SRC2-3 peptide fluorescence polarization, 2 h. P11473. AID 504847. 400,000 tested, 0.93% active. Potency, µM, usual class: inhibitors
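VDR–SRC2-3 interaction, FP format. Cmpds 23 nl via pintool, brief spin, 2 h ambient incubation.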
JMJD2A Tudor: inhibitors of human JMJD2A Tudor domain; O75164; AlphaScreen JMJD2A-Tudor / H3K4me3 peptide binding; Potency, µM (highest dose often 114 µM), most hits filed as inhibitors; 390,000 tested, 4.4% active; AID 504339; note: nearly all actives have a fitted effect of over 50% in size
PLK1 PBD inh: inhibitors of human PLK1 polo-box domain binding. P53350. Plk1 PBD binding of FITC phosphopeptide, fluorescence polarization. Potency, µM, usual class: inhibitors. 360,000 tested, 2.8% active; note: series mostly up to about 57 µM; nearly all actives have a fitted effect of over 65% in size
HP1b chromo inh: HP1-beta chromodomain-methylated histone interaction inhibition. AlphaScreen HP1-beta / biotin-H3K9me3 peptide binding. Potency, µM (series often up to 114 µM), hits mostly inhibitors. 390,000 tested, 0.56% active. AID 540317; note: nearly all actives have a fitted effect of over 70% in size
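Compound inhibition of the preformed complex between 50 nM HP1-beta and 50 nM biotinylated H3K9me3 peptide was read by AlphaScreen. Buffer was PBS pH 7.4 with 0.01% Tween-20. Incubations ran 30 min at room temperature, with 10 ug/mL donor/acceptor beads.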
Hits are given with their value; 0 = inactive; ? = inconclusive; - = no result shown; [ ] = remark or other dose. Calls come from the whole dose curve; as a rule, active = well fitted curve in the direction sought with a large enough effect; inconclusive = small, poorly fitted or top-dose-only effect, or another doubt; inactive = no such curve, though single readings can be large; an effect the other way counts as inactive or inconclusive.

SMILES	G9a inh	BAZ2B inh	VDR inh	JMJD2A Tudor	PLK1 PBD inh	HP1b chromo inh
CCOc1ccc2[nH]c(=O)c(CN(Cc3cccs3)C(CC)c3nnnn3C(C)(C)CC)cc2c1 (stereo not drawn)	0	0	0	0[11.4 µM]	8.44µM	?
Cc1cc(C(=O)COC(=O)c2nccnc2N)c(C)n1C	0	-	0	0	0	0
COc1ccccc1N1CCN(Cc2cc3c(cc2[N+](=O)[O-])OCO3)CC1	?	?	0	?	0	0
COc1cc(/C=N/n2c(-c3n[nH]c4c3CCC4)n[nH]c2=S)cc(OC)c1O	?	0	0	1.1µM	0	?
CCN(C(=O)CSc1nc2ccccc2o1)c1c(N)n(Cc2ccccc2)c(=O)[nH]c1=O	7.1µM	0	0	0	0	0
O=C1CCN(CCCN2CCC(=O)NC2=S)C(=S)N1	-	-	-	-	0	-
O=C1C[C@H](c2ccc(-c3ccccc3)cc2)N1S(=O)(=O)c1ccccc1[N+](=O)[O-]	-	-	0	0	-	0
Cc1onc(-c2ccccc2)c1C(=O)NC(=S)Nc1sc2c(c1C#N)CCCC2	2µM	?	?	0	7.5µM	0
CCOC(=O)C1=C(O)C(=O)N(c2ccc(S(N)(=O)=O)cc2)C1c1ccc(Cl)cc1 (stereo not drawn)	0[0.501 µM]	?	0	0	0	0
O=C(NN=Cc1ccc2c(c1)CCC2)c1cccc([N+](=O)[O-])c1	-	-	-	-	0	-
O=C(CSc1ccccn1)c1ccc(F)cc1	?	0	?	0	27µM	0
CCOc1ccccc1NC(=O)c1sc2nc(-c3ccc(OC)cc3)ccc2c1N	0	0	0	0	-	0
O=C(O)c1ccnc(SCC(=O)c2ccccc2)c1	22µM	0	0	0	0	0
CCOc1ccc(/C=C2\CCC(C3CCCC3)C2=O)cc1 (stereo not drawn)	0	0	0	0	0	0
CCOC(=O)C1CCN(Cc2cccc(Oc3ccccc3)c2)CC1	7.08µM	56.2µM	0	22.4µM	0	0
O=C(Nc1nc(-c2ccccn2)cs1)c1ccc(F)c(S(=O)(=O)N2CCOCC2)c1	7.1µM	28µM	89µM	50µM	12µM	?
O=C(Nc1nc2ccc(F)cc2s1)c1ccccn1	0	40µM	0	0	0	0
CCc1ccc(NC(=O)Cn2cnc3sc(C)c(S(=O)(=O)N4CCC(C)CC4)c3c2=O)cc1	0	0	0	0	-	0
O=C(COC(=O)COc1cccc(C(F)(F)F)c1)Nc1ccc(N2CCOCC2)cc1	0[12.7 µM]	0	0	0	0	0
Cc1ccc(OCc2cn3cccnc3n2)cc1	0	89µM	0	0	0	0
O=C(CN1CCN(c2ccc(F)cc2)CC1)Nc1ccc2c(c1)OCCO2	0	0	0	0	0	0
CN(CC(=O)NCCc1ccc(S(N)(=O)=O)cc1)Cc1ccc(Cl)cc1Cl	0	0	0	0	0	0
O=S(=O)(c1ccccc1)c1nc(-c2ccc(F)cc2)oc1N1CCCCCC1	13µM	?	0	0	-	0
Cc1cccc(-n2c(-c3csc(C)c3C)n[nH]c2=S)c1	1.1µM	0	0	22µM	0	0
Cc1ccc(Cc2c(-c3ccc(Cl)cc3)nc3ccc(Br)cn23)cc1	-	-	-	-	0	-
SMILES	G9a inh	BAZ2B inh	VDR inh	JMJD2A Tudor	PLK1 PBD inh	HP1b chromo inh
CC(=O)NC(c1cccs1)c1cc(Cl)c2ccccc2c1O (stereo not drawn)	0[0.501 µM]	0	0	0	-	0
COc1ccc(CCNC(=S)Nc2cc(C)ccc2C)cc1	0	0	0	0	0	0
CN(C)C(=O)CCSC(SCCC(=O)O)c1cccc(/C=C/c2ccc3ccc(Cl)cc3n2)c1 (stereo not drawn)	0[12.7 µM]	-	35.5µM	-	-	-
CC1CCCCN1CCCNC(=O)Cn1ncc2c3ccccc3n(Cc3ccccc3)c2c1=O (stereo not drawn)	0	0	0	0	-	0
COc1ccccc1CC1(C)NC(=O)N(CC(=O)N2CC(C)OC(C)C2)C1=O (stereo not drawn)	?	0	0	0	0	0
O=C(NC1CCCCCC1)C1CCN(C(=O)N2CCOc3ccc(Cl)cc32)CC1	7.9µM	?	0	?	-	0
CC(=O)OCC1=C(C(=O)O)N2C(=O)[C@@H](NC(=O)Cc3ccccc3)[C@H]2SC1	-	-	0	?	0	0
COc1ncc2nc(-c3cc(F)cc(F)c3)c(=O)n(C)c2n1	0[0.501 µM]	-	0	-	-	-
